Results: PubChem BioAssay AID686971 (National Center for Advancing Translational Sciences (NCATS), 2013)
Screen size: about 360,000 compounds; about 7,500 (2.1%) were called active. Not shown: some 8% with an inconclusive outcome. This is one part of a sample in which actives are shown more often than they occur. The call rests on the fitted dose curve; in most records, active means well fitted cell-killing curve with a large enough effect; inconclusive means small, poorly fitted or top-dose-only effect, or effect the other way, or another doubt; inactive means no such curve, though single readings can be large or run the other way.

assay: qHTS for induction of synthetic lethality in tumor cells producing 2HG: qHTS for the HT-1080-IDH1KD cell line; details: HT-1080 IDH1 knockdown viability, ATP luminescence, 48 h; series mostly up to 46.1 µM; activity, negative = toxicity: at the top concentration
From the text: Unbiased genomic sequencing for 22 glioma genomes found recurrent mutation of IDH1 on chromosome 2q33, a gene encoding the cytosolic isoform of IIDH1 associated with the tri-carboxylic acid cycle (TCA) that catalyzes the oxidative decarboxylation of isocitrate, yielding alpha-ketoglutarate and CO2 via NADP+ to NADPH conversion. Subsequent studies confirmed the recurrent IDH mutations in up to 70% of secondary gliomas and in 10% of AML cases. In addition, the somatic mutation of cancer-associated IDH1 is a point mutation resulting in various amino-acid substituents at Arginine132 (IDH1 R132), a key residue found in the enzyme's active site that when mutated, results in the loss-of-function in metabolizing isocitrate but confers a gain-of-function to produce the oncometabolite 2-hydroxyglutarate (2HG). This in effect defines IDH1 as an oncogene and provides an extraordinary opportunity to discover chemical probes against mutant IDH1 that may translate into much needed new therapies for glioma and AML patients.
This assay aims to perform a synthetic-lethal screen for chemical probes specific for 2HG-producing tumor cells using matched paired cell lines (1) HT-1080-NT fibrosarcoma cell line that overproduces 2HG and (2) HT-1080-IDH1KD cell line which has IDH1 expression knocked-down. Desirable compounds are toxic to the NT fibrosarcoma cell line but not to the IDH1KD cell line. The data in this AID corresponds to the results of the qHTS against the HT-1080 IDH1KD cell line.
[1] Dang L, Jin S, Su SM. IDH mutations in glioma and acute myeloid leukemia. Trends of Mol Med. 2010; 16(9): 387-97.
[2] Dang L et al. Cancer-associated IDH1 mutations produce 2-hydroxyglutarate. Nature. 2010; 465(7300):966.
Molecular Libraries Probe Production Centers Network [MLPCN]
NIH Chemical Genomics Center [NCGC]
Assay Submitter (PI): Lenny Dang Ph.D., Agios Pharmaceuticals
Suspensions of trypsinized HT-1080-IDH1KD cells were dispensed into white, tissue culture-treated, solid 1536-well plates at 5uL/well (750 cells/well final concentration) in RPMI medium supplemented with 5% FBS. Plates were incubated at 37 degrees C for 2 hours, after which 23 nL of compounds or DMSO were delivered to each well using a pin tool. Plates were then incubated at 37 degrees C for an additional 48 hours. CellTiter-Glo viability reagent (Promega) was dispensed into wells (2.5uL/well) and incubated at room temperature for 10 minutes. The plates were measured on a PerkinElmer ViewLux plate reader for luminescent signal (clear filter, 1 sec exp.). DMSO-treated control wells and media-only (no cells) control wells were used to normalize %Activity of identified toxic compounds; DMSO-treated wells corresponded to 0%Activity (100% viability), while media-only controls were used to normalize 100%Activity (0% viability). To minimize variability between cell lines, both HT-1080-NT and HT-1080-IDH1KD lines were dispensed and treated with identical compound series in single batches.
Concentration-response curves were fitted to the signals arising from the resulting luminescence. The concentration-effect curves were then classified based on curve quality (r2), response magnitude and degree of measured activity, and compounds were subsequently categorized based on their curve class.
Potency means the concentration at half of the fitted maximal effect.

Row | SMILES | Potency | activity, negative = toxicity
1 | OC[C@@H]1CN(C2CCCC2)C[C@H](n2cnc3c(NC4CCC4)ncnc32)O1 |  | 0% (inactive)
2 | CC(C)c1cc(Cn2c3ccccc3c(=O)n2C(C)Cn2cc(C3CC3)nn2)on1 (stereo not drawn) |  | -8.19% (inactive)
3 | Cc1cc(C)n2c(NCc3ccccc3)c(CC(C)C)nc2n1 |  | 5.86% (inactive)
4 | CCCCNC(=O)C[C@@H]1C[C@@]2(C(=O)OCC)CCC=C2N(Cc2cccc3ccccc23)C1=O |  | -12.6% (inactive)
5 | CC(C)C[C@@H]1COc2cc(N3CCC[C@@H]3CO)ccc2S(=O)(=O)N1 |  | 1.26% (inactive)
6 | COC(=O)C(Cc1c[nH]c2ccccc12)NC(=O)CCNC(=O)c1ccco1 (stereo not drawn) |  | 1.68% (inactive)
7 | O=C(COC(=O)Cc1ccc(Cl)cc1Cl)NCc1ccco1 |  | -4.62% (inactive)
8 | Cc1ccc(CN2CCC(n3nccc3NC(=O)CCCc3ccccc3)CC2)o1 |  | -3.69% (inactive)
9 | CS(=O)(=O)/C(C#N)=C/c1cccn1S(=O)(=O)c1ccc([N+](=O)[O-])cc1 |  | -6.02% (inactive)
10 | CCCCCc1c(-c2cccc(Br)c2)ncn1CCc1ccccc1OC | 18.4 µM (active) | 
11 | CCOC(=O)C(C(=O)c1ccccc1)C(c1ccccc1)c1nccc2ccccc12 (stereo not drawn) |  | -3.68% (inactive)
12 | CCc1nc2c(OCCc3cccc(OC)c3)cccn2c1N(C)C(=O)c1ccc(C)cc1 |  | -11.3% (inactive)
13 | Cc1cc(C(C)(C)C)cc(C)c1N |  | 13.7% (inactive)
14 | CCOc1cc(/C=N/n2cnnc2)c(Br)cc1O |  | -5.67% (inactive)
15 | O=C(N/N=C/c1ccccc1O)C1CCCC1 | 23.1 µM (active) | 
16 | CN(Cc1c(F)cccc1Cl)C(=O)COC(=O)Cn1cnc2ccccc2c1=O |  | 4.82% (inactive)
17 | C[C@H]1CN([C@@H](C)CO)C(=O)CCCn2cc(nn2)CO[C@@H]1CN(C)S(=O)(=O)c1ccc(-c2ccccc2)cc1 |  | 3.42% (inactive)
18 | CSc1ncnc2c1ncn2CCCNCC1CCCCC1 |  | -6.56% (inactive)
19 | CCc1ccc(-n2c(SCc3cc(=O)n4cc(Br)ccc4n3)nc3[nH]ncc3c2=O)cc1 | 18.4 µM (active) | 
20 | O=C(NC(Cc1c[nH]c2ccccc12)C(=O)N/N=C/c1ccc(Br)cc1)c1cccs1 (stereo not drawn) | 32.6 µM (active) | 
21 | CC1(C(=O)NCc2ccc(F)c(F)c2)Cc2c(-c3ccc4c(c3)OCO4)ccnc2O1 (stereo not drawn) | 4.61 µM (active) | 
22 | COc1cccc(-c2nc3nc(C)cc(C)n3c2NC2CCCCC2)c1 |  | 7.4% (inactive)
23 | COc1ccc(C2=Nc3ccccc3NC(=O)C2N(C(=O)c2cc3ccccc3[nH]2)c2ccccc2)cc1 (stereo not drawn) |  | -17.6% (inactive)
24 | CC(C)(O)C1=C[N+](=O)CC=C1 |  | 3.42% (inactive)

Row | SMILES | Potency | activity, negative = toxicity
25 | O=C(COc1ccc(Cl)cc1Cl)N/N=C/c1ccccn1 |  | -20% (inactive)
26 | Cc1oc2c(c1C(=O)N1CCOCC1)C(=O)c1ccccc1C2=O | 9.2 µM (active) | 
27 | Cc1cc(C(=O)N/N=C/c2cc([N+](=O)[O-])cc(C)c2O)n[nH]1 | 16.4 µM (active) | 
28 | COc1ccc(OCCC(=O)c2ccc(OC)cc2)cc1 | 20.6 µM (active) | 
29 | Nc1nonc1-n1nnc(C(=O)N/N=C\c2ccncc2)c1CN1CCCCC1 |  | -3.01% (inactive)
30 | CC(C)(C)CC(=O)Nc1nc(C(N)Cc2ccc(C(F)(F)F)cc2)cs1 (stereo not drawn) | 18.4 µM (active) | 
31 | C[C@@H]1CN([C@H](C)CO)C(=O)CCCn2cc(nn2)CO[C@H]1CN(C)S(C)(=O)=O |  | -2.43% (inactive)
32 | Cc1cccc(NC(=O)c2ccc(S(=O)(=O)N(C)c3ccccc3)cc2)n1 |  | -21.5% (inactive)
33 | C[C@H]1NS(=O)(=O)c2cc(Cl)ccc2O[C@@H]1c1ccccc1 |  | 3.06% (inactive)
34 | Cc1ccc(C(=O)N2CCCc3ccccc32)c(Cl)c1 |  | 0.883% (inactive)
35 | CCn1cc(CN2CCC(C(=O)Nc3cccc(-c4cccc(Cl)c4)c3)CC2)cn1 | 18.4 µM (active) | 
36 | Cc1ccc(C(O)c2ncc(-c3ccccc3F)[nH]2)cc1F (stereo not drawn) |  | -8.27% (inactive)
37 | COc1ccc(NC(=O)CN2C(=O)NC(C)(c3ccccc3)C2=O)cn1 (stereo not drawn) |  | 1.25% (inactive)
38 | Cc1nc2nc(CSc3nc4ccccc4s3)cc(=O)n2[nH]1 |  | -0.0889% (inactive)
39 | CCN(CC)CCN(C)C(c1ccnc2ccccc12)c1nnnn1-c1ccc2c(c1)OCCO2 (stereo not drawn) |  | -2.65% (inactive)
40 | CCOC(=O)NC(=O)/C(C#N)=C\c1ccccc1 |  | 1.01% (inactive)
41 | COc1ccc(Cn2c(=O)[nH]c3cc(C(=O)N4CCN(C(=O)c5ccco5)CC4)ccc3c2=O)cc1 |  | 3.12% (inactive)
42 | CC1C(=O)N(Cc2cn(CC3CCCCC3)nn2)CCS(=O)(=O)N1Cc1ccc(-c2cccc(N(C)C)c2)cc1 (stereo not drawn) |  | -17.4% (inactive)
43 | C[C@@H](NC(=O)OC(C)(C)C)c1nnc(S(=O)(=O)Cc2ccccc2)o1 | 18.4 µM (active) | 
44 | Cc1ccccc1OCCOc1ccc([N+](=O)[O-])cc1/C=N/n1cnnc1 | 4.61 µM (active) | 
45 | COc1cccc(NC(=O)CN(C)C(=O)c2cc(Cl)nc3ccccc23)c1 |  | -3.44% (inactive)
46 | COc1ccc([C@H]2N[C@]3(CCCN(Cc4ccco4)C3=O)[C@H]3C(=O)N(C)C(=O)[C@@H]23)cc1 |  | -1.26% (inactive)
47 | COc1ccc(NC(=O)CCCNC(=O)Cn2cnc3sc4c(c3c2=O)CCCC4)cc1OC |  | 11.8% (inactive)
48 | COc1cc(NC(=O)C2=C(C)OCCS2)c(Cl)cc1C(=O)NCCCN1CCCC(C)C1 (stereo not drawn) |  | 1.32% (inactive)
